This is part of a sample that, as a whole, favours compounds with a hit. Of some 83,000 tested, about 20% had one in any assay.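 Testing used 96-well plates and a 48-hour single-concentration exposure. Example: -40 means 40% of the starting cells died.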 Values without a mark were called inactive. The source made the active and inactive calls. Rule for the calls: active = growth percent below 10; inactive = the rest.
Columns and labels:
Test in all cases: NCI-60 one-dose screen, 48 h (100 = growth as untreated, 0 = no growth, -100 = all killed)
Conditions in all cases: 10 µM unless noted
[1] = system: NCI-H23 lung
[2] = system: NCI-H226 lung
[3] = system: NCI-H322M lung
[4] = system: HOP-62 NSCLC
[5] = system: NCI-H460 lung
[6] = system: HOP-92 NSCLC
[7] = system: NCI-H522 lung
[8] = system: A549/ATCC NSCLC
[9] = system: 786-0 renal
[10] = system: COLO 205 colon
[11] = system: DU-145 prostate
[12] = system: K-562 leukemia
[13] = system: MALME-3M melanoma
[14] = system: MDA-MB-231 breast
[15] = system: RXF 393 renal
[16] = system: SF-268 CNS
[17] = system: SF-295 CNS
[18] = system: SF-539 CNS
[19] = system: UACC-257 melanoma
[20] = system: M14 melanoma

Structure (SMILES) | growth [1] | growth [2] | growth [3] | growth [4] | growth [5] | growth [6] | growth [7] | growth [8] | growth [9] | growth [10] | growth [11] | growth [12] | growth [13] | growth [14] | growth [15] | growth [16] | growth [17] | growth [18] | growth [19] | growth [20]
CC(=O)Cc1nsc(NC(=O)c2cc(-c3cc(Cl)cc(Cl)c3)oc2C)n1 | 101% | 96.3% | 100% | 95.9% | 103% | 105% | 86.6% | 94.3% | 98% | 107% | 108% | 100% | 111% | 104% | 105% | 88.1% | 99.4% | 98.5% | 89% | 105%
Cc1cnc(C(=O)NNc2nc3sc4c(c3c(=O)n2C)C(C)CCC4)cn1 (stereo not given) | 5.46% (active) | -1.53% (active) | 9.91% (active) | -39.1% (active) | 4.18% (active) | -9.03% (active) | -9.87% (active) | -5.22% (active) | 0.305% (active) | 0.0868% (active) | 7.49% (active) | 6.51% (active) | -22.3% (active) | -3.01% (active) | -12.6% (active) | 5.92% (active) | 8.03% (active) | -21.1% (active) | -11.3% (active) | -15.7% (active)
CCOC(=O)c1ccc2[nH]c(O)c(C(=Nc3ccc(N(C)C(=O)CN4CCN(C)CC4)cc3)c3ccccc3)c2c1 | -59.3% (active) | 15.5% | 11.7% | -5.97% (active) | -27.1% (active) | 30.3% | -48.8% (active) | -20.5% (active) | -95% (active) | -56.3% (active) | -9.05% (active) | -20.8% (active) | -88.9% (active) | -72.3% (active) | -97.7% (active) | 7.68% (active) | -6.29% (active) | -91.1% (active) | -55.4% (active) | -78.5% (active)
COC(=O)[C@H]1CCCN1C[C@@H](O)CN1C(=O)/C(=C\c2cc(OC)c(OC)c(OC)c2)c2ccccc21 | 106% | 96.6% | 106% | 108% | 94.9% | 105% | 97.8% | 90.3% | 101% | 121% | 99.6% | 81.4% | 100% | 102% | 114% | 99.8% | 105% | 111% | 90.6% | 97.3%
N#Cc1nn(-c2cc(=O)[nH]c3ccc(Cl)cc23)c(N)c1C#N | 104% | 99.4% | 91.9% | 87.2% | 114% | -79.6% (active) | 87.1% | 98.3% | 93.4% | 100% | 118% | -43.9% (active) | 91.9% | 108% | 107% | 113% | 97.6% | 96% | 87% | 93.7%
O=C(c1cc2ccccc2o1)c1nn(-c2ccccc2)/c(=N/N=Cc2cn(-c3ccccc3)nc2-c2cc3ccccc3oc2=O)s1 | 99.4% | 99.4% | 92% | 97.6% | 106% | 73.2% | 88% | 106% | 103% | 117% | 103% | 78.2% | 98.9% | 86.2% | 107% | 96.8% | 104% | 98.4% | 103% | 97.8%
COc1cc(-c2cc(-c3cccs3)c(C#N)c(N3CCOCC3)n2)cc(OC)c1OC | 101% | 111% | 100% | 134% | 11.1% | 101% | 80.3% | 83.6% | 37.7% | 56.4% | 98.7% | 10.9% | 116% | 65.4% | 40.6% | 113% | 62% | 58.9% | 20.7% | 44.6%
COC(=O)c1cc(-c2ccccc2)[nH]c1N/N=C/c1c(Cl)cccc1Cl | 14.2% | 37.9% | 34.6% | -28.2% (active) | -3.25% (active) | 10.5% | -41.9% (active) | 21.7% | 9.31% (active) | 12.5% | -5.4% (active) | -21.8% (active) | -15.2% (active) | 10.5% | -18.7% (active) | 33.1% | -59.5% (active) | -33.3% (active) | 51% | -12.3% (active)

Source: PubChem BioAssay (NCI)
